Results filed as inconclusive are left out. A structure can be active in one record and inactive in another. Active and inactive are the calls of the source. Unless noted, calls follow the shape of the dose curve; as a rule, active = well fitted curve in the direction sought with a large enough effect in the repeat runs; inconclusive = weak or mixed curves; inactive = no such curve, though single readings can be large; an effect the other way counts as inactive or inconclusive.

In assay [1] the target is Thyrotropin receptor (Homo sapiens) (UniProt P16473). Kind of assay: qHTS assay to identify small molecule antagonists of the thyroid stimulating hormone receptor (TSHR) signaling pathway (AID 1259385; calls by dose curve; also: nearly all actives have a fitted effect of over 20% in size). The method in brief: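 TSHR-HEK293 cells were plated and held 18 h at 37C/5% CO2, then given compound plus Ro20-1724 and stimulated with TSH at 1.5 ng/mL final. After 30 min at room temperature, cAMP was detected with cAMP-d2/anti-cAMP-cryptate (1 h) by fluorescence.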
Chain of Thyrotropin receptor (Homo sapiens) (P16473 whole entry, looked up): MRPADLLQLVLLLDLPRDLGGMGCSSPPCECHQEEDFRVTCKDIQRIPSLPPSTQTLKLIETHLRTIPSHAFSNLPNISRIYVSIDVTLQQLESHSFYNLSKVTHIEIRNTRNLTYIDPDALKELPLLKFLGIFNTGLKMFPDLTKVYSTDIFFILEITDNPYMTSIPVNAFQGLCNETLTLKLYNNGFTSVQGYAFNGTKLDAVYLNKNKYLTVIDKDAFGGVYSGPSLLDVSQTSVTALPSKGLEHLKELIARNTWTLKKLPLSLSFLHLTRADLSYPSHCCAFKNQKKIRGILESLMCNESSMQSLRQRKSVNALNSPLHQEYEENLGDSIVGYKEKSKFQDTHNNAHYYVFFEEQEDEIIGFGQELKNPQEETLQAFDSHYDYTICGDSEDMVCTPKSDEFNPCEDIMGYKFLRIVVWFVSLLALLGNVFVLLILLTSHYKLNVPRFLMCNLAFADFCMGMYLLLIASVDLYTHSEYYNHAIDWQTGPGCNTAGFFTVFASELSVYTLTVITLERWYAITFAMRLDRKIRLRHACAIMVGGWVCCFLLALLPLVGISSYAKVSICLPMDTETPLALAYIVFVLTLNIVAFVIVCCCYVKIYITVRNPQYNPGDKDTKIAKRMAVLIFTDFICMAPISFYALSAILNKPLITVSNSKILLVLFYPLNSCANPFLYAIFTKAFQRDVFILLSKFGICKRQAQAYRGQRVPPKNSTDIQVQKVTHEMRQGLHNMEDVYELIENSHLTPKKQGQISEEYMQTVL
A general note: In qHTS, concentration-response curves come from the screen itself.

A short description of assay [2]: qHTS assay to identify small molecule agonists of the estrogen receptor alpha (ER-alpha) signaling pathway in the presence of an antagonist - cell viability counter screen (AID 1259386).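 Also: series mostly up to about 92 µM; cells exposed to compounds for 22 h at 37 °C before the viability read; nearly all actives have a fitted effect of over 30% in size.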 The method in brief: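 Viability counter screen using VM7Luc4E2 (full-length ER-alpha, four ERE-luciferase). The cells were treated with compounds alongside ICI-182,780 10.0nM for 22hr, and live-cell protease fluorescence was quantified with CellTiter-Fluor.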

Assay [3] addresses Progesterone receptor (Homo sapiens) (UniProt P06401). Kind of assay: qHTS assay to identify small molecule agonists of the progesterone receptor (PR) signaling pathway (AID 1346784; calls by dose curve; also: nearly all actives have a fitted effect of over 30% in size; also: potency is read from the fitted curve at half-maximal effect). Put shortly: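 PR-UAS-bla HEK 293T cells (beta-lactamase reporter under UAS) in 2% charcoal-stripped FBS, dosed with 23 nL compound after 6 hr, incubated 16hr at 37C. LiveBLAzer B/G FRET substrate added, fluorescence read after 2 hours.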

For assay [4] the target is unchanged. Description: qHTS assay to identify small molecule antagonists of the progesterone receptor (PR) signaling pathway (AID 1346795; active = well fitted inhibition curve with a large enough effect in the signal ratio in the repeat runs, not every such curve was filed as active; the % refers to the signal ratio; also: potency is read from the fitted curve at half-maximal effect). The method in brief: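 PR-UAS-bla HEK293T cells with beta-lactamase reporter under UAS control, in 2% charcoal-stripped FBS, treated with compounds plus 1 nM promegestone (R5020, final) for 16 hr at 37C. Read-out: FRET beta-lactamase substrate fluorescence after 2 hr at room temperature.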

A short description of assay [5]: qHTS assay to identify small molecule antagonists of the progesterone receptor (PR) signaling pathway - cell viability counter screen (AID 1346798). Also: series mostly up to about 92 µM; nearly all actives have a fitted effect of over 50% in size. Put shortly: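 PR-UAS-bla HEK293T cells, 3,000/well in 2% charcoal-stripped FBS medium, dosed with compounds plus R5020 agonist and incubated 16 h at 37C. Viability then measured in the same wells by CellTiter-Glo luminescence after 30 min at RT.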

A short description of assay [6]: qHTS assay to identify small molecule antagonists of the TGF-beta/Smad signaling pathway - cell viability counter screen (AID 1346824). Also: nearly all actives have a fitted effect of over 50% in size. The method in brief:
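SBE-bla HEK 293T cells were plated overnight at 37 C, then given compounds in DMSO plus TGF-beta1 (added as 0.25 ng/mL solution) for 5 hr. After the bla read, CellTiter-Glo was added to the same wells and luminescence read after 30 min at room temperature.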

Assay [7] can be described thus: qHTS assay to identify small molecule agonists of the TGF-beta/Smad signaling pathway (AID 1346859; active = well fitted activation curve with a large enough effect in the signal ratio in the repeat runs, not every such curve was filed as active; the % refers to the signal ratio; also: series mostly up to about 77 µM). Put shortly: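 SBE-bla HEK293T cells plated overnight, then compound exposure for 5 h at 37 C. Beta-lactamase reporter read with LiveBLAzer B/G FRET substrate after 2 h at room temperature, fluorescence at 405 nm excitation, 460/530 nm emission.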
For assay [8], the target named is Thyrotropin-releasing hormone receptor (Homo sapiens) (UniProt P34981). Kind of assay: qHTS assay to identify small molecule antagonists of the thyrotropin-releasing hormone receptor (TRHR) signaling pathway (AID 1346877; active = well fitted inhibition curve with a large enough effect in the repeat runs, not every such curve was filed as active; also: series mostly up to about 51 µM). Put shortly: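 Following an 18 h incubation at 37 °C and a 2 h calcium dye load, TRHR-HEK293 cells were exposed to compound (5 min, room temperature) and challenged with TRH, 1 nM final.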
Chain of Thyrotropin-releasing hormone receptor (Homo sapiens) (P34981 whole entry, looked up): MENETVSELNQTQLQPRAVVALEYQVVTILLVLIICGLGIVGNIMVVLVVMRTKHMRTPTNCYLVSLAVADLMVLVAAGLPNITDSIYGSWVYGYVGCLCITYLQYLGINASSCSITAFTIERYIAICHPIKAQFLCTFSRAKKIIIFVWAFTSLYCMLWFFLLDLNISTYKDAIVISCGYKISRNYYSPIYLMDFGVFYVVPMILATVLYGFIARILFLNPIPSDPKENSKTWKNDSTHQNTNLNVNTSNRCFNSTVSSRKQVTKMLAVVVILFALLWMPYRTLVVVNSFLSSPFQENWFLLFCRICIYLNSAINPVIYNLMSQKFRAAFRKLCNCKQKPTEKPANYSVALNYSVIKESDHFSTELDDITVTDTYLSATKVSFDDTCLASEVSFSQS

A short description of assay [9]: qHTS assay to identify small molecule agonists of the TGF-beta/Smad signaling pathway - cell viability counter screen (AID 1346829). Also: top concentration of the series differs between compounds; nearly all actives have a fitted effect of over 45% in size. The method in brief:
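After overnight seating at 37 C and 5% CO2, reporter cells got compounds for 5 hr and FRET substrate for 2 hr; cell viability then came from CellTiter-Glo luminescence.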

The nature of assay [10]: qHTS assay to identify small molecule agonists of the progesterone receptor (PR) signaling pathway - cell viability counter screen (AID 1346799; calls by dose curve; also: nearly all actives have a fitted effect of over 45% in size; also: potency is read from the fitted curve at half-maximal effect). Put shortly:
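Counter screen in the PR-UAS-bla HEK293T wells (2% charcoal-stripped FBS, 16 h compound exposure at 37 C) after the bla read. CellTiter-Glo added, 30 min at room temperature, luminescence read as cell viability.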

Chain of Progesterone receptor (Homo sapiens) (P06401 whole entry, looked up): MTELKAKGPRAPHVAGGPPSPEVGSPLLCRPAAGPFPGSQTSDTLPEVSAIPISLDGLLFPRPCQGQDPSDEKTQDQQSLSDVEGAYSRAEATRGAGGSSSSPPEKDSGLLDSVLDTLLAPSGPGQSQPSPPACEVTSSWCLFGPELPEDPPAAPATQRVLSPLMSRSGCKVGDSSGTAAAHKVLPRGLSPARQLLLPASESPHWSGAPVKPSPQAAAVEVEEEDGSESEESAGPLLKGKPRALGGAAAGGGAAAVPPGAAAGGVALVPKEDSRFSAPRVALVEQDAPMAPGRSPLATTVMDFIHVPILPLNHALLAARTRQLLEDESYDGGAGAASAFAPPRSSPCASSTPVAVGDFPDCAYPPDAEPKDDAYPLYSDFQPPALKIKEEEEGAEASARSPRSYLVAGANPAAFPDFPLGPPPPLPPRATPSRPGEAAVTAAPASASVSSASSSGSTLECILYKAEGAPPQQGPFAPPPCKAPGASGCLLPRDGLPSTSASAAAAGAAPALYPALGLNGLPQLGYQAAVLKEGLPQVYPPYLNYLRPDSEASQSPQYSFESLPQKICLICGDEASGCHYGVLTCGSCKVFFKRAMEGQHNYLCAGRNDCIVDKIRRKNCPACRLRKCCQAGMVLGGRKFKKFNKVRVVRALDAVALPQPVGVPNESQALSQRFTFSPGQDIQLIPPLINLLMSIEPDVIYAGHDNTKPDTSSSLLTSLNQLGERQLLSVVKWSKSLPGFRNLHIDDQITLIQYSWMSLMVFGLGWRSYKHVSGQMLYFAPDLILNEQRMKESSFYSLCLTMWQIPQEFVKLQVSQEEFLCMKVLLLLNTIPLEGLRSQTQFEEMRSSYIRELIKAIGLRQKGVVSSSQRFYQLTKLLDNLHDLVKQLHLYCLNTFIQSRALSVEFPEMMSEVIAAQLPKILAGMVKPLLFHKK

Take `CC#Cc1cc(C)nc(Nc2ccccc2)n1`: the molecule was called inactive in [1], in [6] and in assay [7]. Also, the Potency entry in [2], in [3], in [5] and in assay [8] was “inactive” throughout. In addition, the Potency in assay [4] is 24.3 µM (active).
Consider `Cc1ccc(S(=O)(=O)N[C@@H](CCCCN)C(=O)CCl)cc1`, for which the outcome in assay [1], in assay [6] and in assay [7] was inactive. Also, the Potency entry in [2], in assay [3], in assay [4], in assay [5] and in assay [8] was “inactive” each time.
For the molecule `CC[C@@H](CO)NC(=O)[C@@H]1C=C2c3cccc4[nH]cc(c34)C[C@H]2N(C)C1`, the outcome in assay [1] and in assay [6] was inactive. Besides, the Potency result in assay [2], in [3], in assay [4], in assay [5], in assay [9] and in assay [8] was “inactive” in each case.
Consider `CCOC(=O)CCl`, for which the result in assay [1] and in assay [6] was inactive. The Potency entry in [2], in [3], in [5], in [10] and in [9] was “inactive” in each case.
Consider `CCNc1nc(NCC)nc(SC)n1`, for which the call in [1], in [6] and in [7] was inactive. The Potency result in assay [2], in assay [3], in assay [5], in [10], in [9] and in assay [8] was “inactive” each time.
Regarding `Cc1ccc(Cl)c(O)c1`, the outcome in assay [1], in [6] and in assay [7] was inactive. Moreover, the Potency result in assay [2], in assay [3], in [5], in assay [10], in [9] and in assay [8] was “inactive” each time.
For `COC(=O)[C@@H](N)CCCN/C(N)=N/[N+](=O)[O-]`, the call in assay [1], in assay [6] and in assay [7] was inactive. Besides, the Potency result in assay [2], in [3], in assay [4], in assay [10] and in assay [8] was “inactive” in each case.
`NCCOS(=O)(=O)O`: the result in assay [1], in [6] and in assay [7] was inactive. Further, the Potency result in assay [2], in [3], in assay [4], in [10], in assay [9] and in [8] was “inactive” each time.
In the case of `CCN1CCCC1CNC(=O)C(O)(c1ccccc1)c1ccccc1` (stereo not drawn), the outcome in [1], in [6] and in assay [7] was inactive. Further, the Potency entry in assay [2], in assay [3], in assay [5], in assay [10] and in [9] was “inactive” throughout.
On to `CCN(CCO)CCO`, for which the call in assay [1], in assay [6] and in assay [7] was inactive. In addition, the Potency entry in [2], in assay [3], in [5], in assay [10], in assay [9] and in assay [8] was “inactive” in each case.
For the molecule `ClCOCCl`, the result in assay [1], in assay [6] and in assay [7] was inactive. In addition, the Potency result in assay [2], in assay [3], in assay [5], in [10] and in assay [9] was “inactive” throughout.
As for `CCC1(CC)C(=O)C=CNC1=O`, the outcome in assay [1], in assay [6] and in assay [7] was inactive. Moreover, the Potency entry in assay [2], in [3], in [5], in assay [10], in assay [9] and in assay [8] was “inactive” in each case.
In the case of `O=c1[nH]oc2c1CCNC2`, the result in [1] and in assay [6] was inactive. The Potency entry in assay [2], in assay [3], in assay [5], in [10] and in assay [9] was “inactive” in each case.
For the molecule `C=C(C)[C@H]1CN[C@H](C(=O)O)[C@H]1CC(=O)O`, the outcome in assay [1], in [6] and in [7] was inactive. The Potency entry in assay [2], in [3], in assay [5], in assay [10], in assay [9] and in assay [8] was “inactive” throughout.
For `COC1=CC(=O)O[C@@H](/C=C/c2ccccc2)C1`, the result in assay [1] and in assay [6] was inactive. The Potency entry in [2], in assay [3], in assay [5], in assay [10] and in assay [9] was “inactive” each time.
In the case of `O=P(O)(O)CN(CP(=O)(O)O)CP(=O)(O)O`, the outcome in assay [1], in [6] and in [7] was inactive. The Potency entry in [2], in assay [3], in assay [5], in [10] and in assay [9] was “inactive” each time.
On to `CCOP(=O)(CN(CCO)CCO)OCC`, for which the molecule was classed as inactive in [1], in [6] and in [7]. Further, the Potency result in [2], in [3], in assay [5], in assay [10] and in assay [9] was “inactive” each time.
`N#CN=C1SCCN1Cc1ccc(Cl)nc1`: the outcome in assay [1], in [6] and in assay [7] was inactive. In addition, the Potency entry in assay [2], in assay [3], in assay [4], in [5], in assay [9] and in [8] was “inactive” throughout.
With `CCOC(=O)Nc1cccc(OC(=O)Nc2ccccc2)c1`, the call in assay [1], in assay [6] and in assay [7] was inactive. The Potency result in [2], in assay [3], in [4], in [5] and in assay [8] was “inactive” in each case.
As for `C=CCC1(C(C)CC)C(=O)NC(=O)NC1=O` (stereo not drawn), the call in assay [1], in assay [6] and in assay [7] was inactive. For the same molecule, the Potency entry in assay [2], in assay [3], in assay [5], in assay [10] and in [9] was “inactive” each time.
For `Clc1ccc(C(Cl)(Cl)Cl)cn1`, the molecule was called inactive in [1], in assay [6] and in [7]. The Potency result in assay [2], in assay [3], in [4], in assay [9] and in assay [8] was “inactive” each time.
Turning to `C[C@]12C=CC(=O)C=C1CC[C@@H]1[C@@H]2CC[C@@]2(C)[C@H]1CC[C@]2(C)O`, the molecule was called inactive in assay [1] and in [6]. For the same molecule, the Potency result in assay [2], in assay [4], in assay [9] and in assay [8] was “inactive” each time. In addition, the Potency in assay [3] was 3.35 µM (active).
Take `O=c1[nH]c2ccccc2o1`: the molecule was classed as inactive in [1] and in assay [6]. The Potency entry in [2], in assay [3], in assay [4], in [5], in assay [9] and in assay [8] was “inactive” each time.
Turning to `C=CC1(C)OC(=O)N(c2cc(Cl)cc(Cl)c2)C1=O` (stereo not drawn), the call in assay [1], in assay [6] and in [7] was inactive. Besides, the Potency result in assay [2], in [3] and in assay [8] was “inactive” each time. For the same molecule, the Potency in assay [4] was 21.6 µM (active); in assay [10], 54.2 µM (active) and inactive.
As for `Nc1c(Cl)c(F)nc(OCC(=O)O)c1Cl`, the call in assay [1], in assay [6] and in [7] was inactive. The Potency entry in assay [2], in assay [3], in assay [4], in [5] and in [8] was “inactive” throughout.
Regarding `Cl/C=C/CCl`, the result in [1], in [6] and in assay [7] was inactive. Besides, the Potency result in assay [2], in [3], in [5], in assay [10] and in assay [9] was “inactive” each time.
On to `Cc1cccc2sc3nncn3c12`, for which the call in assay [1], in assay [6] and in assay [7] was inactive. For the same molecule, the Potency result in [2], in [3], in assay [4], in [10], in assay [9] and in assay [8] was “inactive” in each case.
Take `CCCOC(=O)Cc1ccc(OCC(=O)N(CC)CC)c(OC)c1`: the call in assay [1], in assay [6] and in assay [7] was inactive. The Potency result in assay [2], in assay [3], in assay [5], in assay [10], in assay [9] and in assay [8] was “inactive” throughout.
As for `CCOC(=O)c1ncn2c1CN(C)C(=O)c1c(I)cccc1-2`, the molecule was classed as inactive in [1], in assay [6] and in assay [7]. Further, the Potency result in assay [2], in [3], in [5], in [10], in assay [9] and in assay [8] was “inactive” in each case.

Values taken from PubChem BioAssay (Tox21).
